{"source": "PubChem BioAssay AID827", "about": "(SRMLSC, 2007)", "note": "In all, about 140,000 compounds went through this assay and about 1,700 (1.2%) were called active.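 Rule for the calls: active = viability at or below a set limit, 4 SD under the median of all tested compounds (cut at about 3.7% in these data); inactive = the rest.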 The entries come from a sample that favours actives as a whole.", "data": [{"experiment": "growth suppression of PTEN-null HCT116, primary screen, cell-based, CellTiter-Glo (AID 827);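 note: PTEN knockout HCT116 line with beta catenin targeted HCT116 as companion control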", "details": "60 h, at 10 µM, active compounds read low", "values": [{"smiles": "COc1ccccc1CNC(=O)CN1CCC(n2cnc3cc(F)ccc32)CC1", "viability": "101% (inactive)"}, {"smiles": "CCCCOc1ccc(C(=O)NN2CCN(C)CC2)cc1", "viability": "102% (inactive)"}, {"smiles": "N=C1C(=O)OCC1c1ccccc1NC(=O)CN1CCCCC1", "note": "(centres undefined)", "viability": "83.9% (inactive)"}, {"smiles": "COc1cccc(/C=N/Nc2ncc(C(F)(F)F)cc2Cl)c1O", "viability": "2.37% (active)"}, {"smiles": "COc1ccc(CC(=O)Nc2ccc(C(=O)NC(C)(C)C)cc2)cc1", "viability": "92.4% (inactive)"}, {"smiles": "S=C(NCc1ccc(Cl)cc1)NC12CC3CC(CC(C3)C1)C2", "viability": "2.95% (active)"}, {"smiles": "CCOC(=O)C1=C(C)N=c2s/c(=C\\C(=O)OC)c(=O)n2C1c1ccc(OC)cc1", "note": "(centres undefined)", "viability": "95.2% (inactive)"}, {"smiles": "CC(C[N+](C)(C)C)OC(N)=O", "note": "(centres undefined)", "viability": "1.03% (active)"}, {"smiles": "CCC(=O)/C=C1\\Sc2ccccc2N1CC", "viability": "95.3% (inactive)"}, {"smiles": "COc1cc(NC(=O)COC(=O)CSc2ccc3ccccc3c2)c(C)cc1[N+](=O)[O-]", "viability": "96.9% (inactive)"}, {"smiles": "CC(C)(C)NCCCOc1ccc(Cl)cc1C(C)(C)C", "viability": "40.9% (inactive)"}, {"smiles": "CC1=CC(C)(C)Nc2ccc(OC(=O)CN3C(=O)C4CCCCC4C3=O)cc21", "note": "(centres undefined)", "viability": "0.76% (active)"}, {"smiles": "COC(=O)c1cc(C(=O)N(Cc2ccccc2)c2ccccn2)cc([N+](=O)[O-])c1", "viability": "94.2% (inactive)"}, {"smiles": "Cn1cc([N+](=O)[O-])c(C(=O)Nc2cnn(Cc3ccc(F)cc3)c2)n1", "viability": "3.56% (active)"}, {"smiles": "Cc1ccc(C)c(NC(=S)NCC(c2cccnc2)N2CCOCC2)c1", "note": "(centres undefined)", "viability": "92.3% (inactive)"}, {"smiles": "Cc1ccc(C)c2[nH]c(=O)c(CCNC(=O)c3cccs3)cc12", "viability": "85.5% (inactive)"}, {"smiles": "N=C(N)SCc1cccc2ccccc12", "viability": "87.8% (inactive)"}, {"smiles": "CCN(CC)CCn1c(/N=C/c2cc(Br)ccc2O)nc2ccccc21", "viability": "94% (inactive)"}, {"smiles": "N#CCSc1nc2ccccc2c(=O)n1-c1ccccc1", "viability": "90.5% (inactive)"}, {"smiles": "CSCC[C@H](NC(=O)OC(C)(C)C)C(=O)N/N=C/c1cc2ccc(C)cc2nc1Cl", "viability": "1.55% (active)"}, {"smiles": "OCCCN1c2ccccc2Nc2nnc(-c3ccccc3)cc21", "viability": "53.1% (inactive)"}, {"smiles": "N#C/C(=C(/O)COC(=O)COc1ccc(Cl)cc1)c1nc2ccccc2[nH]1", "viability": "5.27% (inactive)"}, {"smiles": "CC(C)CC[n+]1ccn(C2=C([O-])c3ccccc3C(=O)/C2=N\\S(=O)(=O)c2ccccc2)c1", "viability": "3.35% (active)"}, {"smiles": "O=C(CC(=O)Nc1ccc(Cl)c(Cl)c1)N/N=C/c1ccc(O)cc1", "viability": "86.7% (inactive)"}, {"smiles": "C=CCc1cccc2cc(C(=O)OCC)c(=O)oc12", "viability": "104% (inactive)"}, {"smiles": "COc1ccc(C(CCNCc2ccccc2F)c2ccc(F)cc2)cc1", "note": "(centres undefined)", "viability": "10.1% (inactive)"}, {"smiles": "O=C(Cn1c(-c2ccccn2)nc2ccccc21)NCCN1CCOCC1", "viability": "102% (inactive)"}, {"smiles": "CC(=O)N1CCN(c2cccc(C)c2C)CC1", "viability": "98% (inactive)"}, {"smiles": "CCOC(=O)C1=C(C)Nc2nc3ccccc3n2C1c1cccs1", "note": "(centres undefined)", "viability": "90.1% (inactive)"}, {"smiles": "O=C(NNC1=NCCC1)c1cccc(S(=O)(=O)N2CCCCC2)c1", "viability": "96.7% (inactive)"}, {"smiles": "O=C(CSc1nc2ccc([N+](=O)[O-])cc2[nH]1)c1ccc(Cl)cc1", "viability": "103% (inactive)"}, {"smiles": "O=C(Nc1ccccc1F)c1ccccc1-c1ccccc1", "viability": "87% (inactive)"}, {"smiles": "CC(Sc1nnc2c(n1)C1CCC2(C)C1(C)C)C(=O)Nc1ccccc1", "note": "(centres undefined)", "viability": "87.5% (inactive)"}, {"smiles": "CC(C)=C(NC(=O)c1ccccc1)C(=O)N/N=C(\\C)c1ccccc1O", "viability": "88.4% (inactive)"}, {"smiles": "CC(=O)NC1C(OCc2ccccc2)OC(COC(C)=O)C(OC(C)=O)C1OC(C)=O", "note": "(centres undefined)", "viability": "96.9% (inactive)"}, {"smiles": "COc1ccc(C/C(C)=N/NC(=O)c2cc(C)oc2C)cc1", "viability": "98.5% (inactive)"}, {"smiles": "O=C(O)c1cnn2c(C(F)(F)F)cc(-c3ccccc3)nc12", "viability": "95.3% (inactive)"}, {"smiles": "CNc1nc(Nc2ccc(C)c(Cl)c2)nc(N)c1[N+](=O)[O-]", "viability": "2.94% (active)"}, {"smiles": "CC(C)(C)C(=O)N1CCC[C@@]1(CO)C(=O)O", "viability": "93.1% (inactive)"}, {"smiles": "CCCC(NS(=O)(=O)c1ccc(OC)cc1)C(=O)O", "note": "(centres undefined)", "viability": "91.3% (inactive)"}, {"smiles": "O=C(O)c1cccc(S(=O)(=O)Nc2ccc(O)cc2Sc2nc3ccccc3s2)c1", "viability": "94% (inactive)"}, {"smiles": "Nc1nc(NCCCN2CCOCC2)nc(Nc2ccccc2)c1[N+](=O)[O-]", "viability": "63.9% (inactive)"}, {"smiles": "O=C(Cc1ccccc1)NNS(=O)(=O)c1ccc([N+](=O)[O-])cc1", "viability": "101% (inactive)"}, {"smiles": "Cc1nc(NCCN)c(C#N)c2c1COC(C)(C)C2", "viability": "101% (inactive)"}, {"smiles": "Cc1nc(CC(=O)NNS(=O)(=O)c2ccc(F)c(Cl)c2)cs1", "viability": "95.8% (inactive)"}, {"smiles": "Cc1c(C(=O)NCCCc2ccccc2)cccc1[N+](=O)[O-]", "viability": "44.8% (inactive)"}, {"smiles": "O=C(/C=C/Sc1ncn[nH]1)c1ccc(Cl)cc1", "viability": "2.52% (active)"}, {"smiles": "COC(=O)c1sc2ncccc2c1OCc1ccc(Cl)cc1Cl", "viability": "63.7% (inactive)"}, {"smiles": "COCCNc1nc(N)c([N+](=O)[O-])c(NCCO)n1", "viability": "100% (inactive)"}, {"smiles": "O=[N+]([O-])c1ccc(N2CCN(S(=O)(=O)c3ccccc3)CC2)cc1N1CCc2ccccc2C1", "viability": "89.4% (inactive)"}, {"smiles": "Cc1cc(-c2n[nH]c(=S)n2/N=C/C(Br)=C/c2ccccc2)n[nH]1", "viability": "1.39% (active)"}, {"smiles": "O=C(/C=C/c1ccccc1[N+](=O)[O-])NCC1CCCO1", "note": "(centres undefined)", "viability": "102% (inactive)"}, {"smiles": "CCOC(=O)/C(=C\\c1ccc([N+](=O)[O-])cc1)C(=O)c1cc(C(C)=O)c(Nc2ccccc2)s1", "viability": "1.45% (active)"}, {"smiles": "O=C(c1cccc2ccccc12)N1CCN(c2ccccc2F)CC1", "viability": "90.8% (inactive)"}, {"smiles": "O=C(CCC(=O)c1cccs1)NCc1ccccc1", "viability": "97.4% (inactive)"}, {"smiles": "COc1ccc(NC(=O)/C(Cl)=C(/Cl)S(=O)Cc2ccc(C)cc2)cn1", "note": "(centres undefined)", "viability": "0.92% (active)"}, {"smiles": "O=C(c1cncc(Br)c1)N1CCN(c2ccc([N+](=O)[O-])cc2)CC1", "viability": "83.7% (inactive)"}, {"smiles": "O=C1CCCC2=C1C(c1ccccc1)n1c(s/c(=C/c3cccc(F)c3)c1=O)=N2", "note": "(centres undefined)", "viability": "80.9% (inactive)"}, {"smiles": "CC(=O)c1c(C)[nH]c(C(=O)OCC(=O)Nc2sc3c(c2C#N)CCCC3)c1C", "viability": "66.9% (inactive)"}, {"smiles": "Cc1ccc(S(=O)(=O)N2CCC(C(=O)N[C@@H](C)C(=O)NCc3ccco3)CC2)cc1", "viability": "102% (inactive)"}, {"smiles": "Cc1ccccc1C(CC(=O)c1cccs1)C(C#N)C#N", "note": "(centres undefined)", "viability": "3.71% (active)"}, {"smiles": "CC1CCCCN1C(=S)NCc1ccccc1", "note": "(centres undefined)", "viability": "94.7% (inactive)"}, {"smiles": "Cc1cc(C)c2nc3nc(C)cc(C)c3c(N)c2c1", "viability": "2.26% (active)"}, {"smiles": "COc1ccccc1C(=O)Nn1c(-c2cccs2)nc2ccccc2c1=O", "viability": "95% (inactive)"}]}]}
